Experimental data taken from the supplement of paper PMC10849652.
Of roughly 7,900 targets only a part is listed; those with a hit were picked by preference. About 0.6% of all pairs of compound and target were hits.

compound: O=C(CCCCCCNC(=O)c1cnc(N(c2ccccc2)c2ccccc2Cl)nc1)NO [citarinostat]; test: log2 fold change, soluble protein after heating vs DMSO (PISA); higher = thermal stabilisation; K562 cells, 10 uM, 30 min; active = over 0.2 and 3.5 SD of the protein, either way, in both replicates (recomputed)
In short: (§1)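 Values are thermal stability changes relative to control samples and are taken from duplicates. They are stated as log2 fold changes. Before quantification by TMTpro 16plex LC-MS/MS with equalised channel sums, K562 cells at 2×10^6 cells/mL were treated with 10 μM compound for 30 min, heated in aliquots for 3 min across 48°C-58°C, pooled, extracted in PBS with 0.5% NP-40 at 4°C, and centrifuged at 21,000xg for 90 min to give the soluble supernatant.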

UniProt Q8N668, sequence (Q8N668 whole entry, looked up): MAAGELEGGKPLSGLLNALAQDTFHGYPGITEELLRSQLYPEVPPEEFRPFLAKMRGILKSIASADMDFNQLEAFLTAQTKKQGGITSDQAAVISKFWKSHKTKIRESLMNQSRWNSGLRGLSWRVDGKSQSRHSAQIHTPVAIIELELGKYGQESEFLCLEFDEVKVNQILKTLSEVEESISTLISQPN
UniProt Q13286, sequence (Q13286 whole entry, looked up): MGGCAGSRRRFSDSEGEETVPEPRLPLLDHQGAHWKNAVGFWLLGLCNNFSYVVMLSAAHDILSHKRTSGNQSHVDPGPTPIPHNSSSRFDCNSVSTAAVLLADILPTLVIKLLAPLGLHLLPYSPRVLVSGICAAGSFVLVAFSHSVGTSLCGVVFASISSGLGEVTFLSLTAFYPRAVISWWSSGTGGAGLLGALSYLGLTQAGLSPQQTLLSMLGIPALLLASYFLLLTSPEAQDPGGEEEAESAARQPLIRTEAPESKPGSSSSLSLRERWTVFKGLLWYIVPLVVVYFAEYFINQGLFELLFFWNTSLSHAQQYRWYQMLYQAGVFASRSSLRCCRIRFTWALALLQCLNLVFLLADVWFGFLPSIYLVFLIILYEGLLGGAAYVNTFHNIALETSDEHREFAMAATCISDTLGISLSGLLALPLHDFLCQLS
UniProt Q9UHN6, sequence (Q9UHN6 whole entry, looked up): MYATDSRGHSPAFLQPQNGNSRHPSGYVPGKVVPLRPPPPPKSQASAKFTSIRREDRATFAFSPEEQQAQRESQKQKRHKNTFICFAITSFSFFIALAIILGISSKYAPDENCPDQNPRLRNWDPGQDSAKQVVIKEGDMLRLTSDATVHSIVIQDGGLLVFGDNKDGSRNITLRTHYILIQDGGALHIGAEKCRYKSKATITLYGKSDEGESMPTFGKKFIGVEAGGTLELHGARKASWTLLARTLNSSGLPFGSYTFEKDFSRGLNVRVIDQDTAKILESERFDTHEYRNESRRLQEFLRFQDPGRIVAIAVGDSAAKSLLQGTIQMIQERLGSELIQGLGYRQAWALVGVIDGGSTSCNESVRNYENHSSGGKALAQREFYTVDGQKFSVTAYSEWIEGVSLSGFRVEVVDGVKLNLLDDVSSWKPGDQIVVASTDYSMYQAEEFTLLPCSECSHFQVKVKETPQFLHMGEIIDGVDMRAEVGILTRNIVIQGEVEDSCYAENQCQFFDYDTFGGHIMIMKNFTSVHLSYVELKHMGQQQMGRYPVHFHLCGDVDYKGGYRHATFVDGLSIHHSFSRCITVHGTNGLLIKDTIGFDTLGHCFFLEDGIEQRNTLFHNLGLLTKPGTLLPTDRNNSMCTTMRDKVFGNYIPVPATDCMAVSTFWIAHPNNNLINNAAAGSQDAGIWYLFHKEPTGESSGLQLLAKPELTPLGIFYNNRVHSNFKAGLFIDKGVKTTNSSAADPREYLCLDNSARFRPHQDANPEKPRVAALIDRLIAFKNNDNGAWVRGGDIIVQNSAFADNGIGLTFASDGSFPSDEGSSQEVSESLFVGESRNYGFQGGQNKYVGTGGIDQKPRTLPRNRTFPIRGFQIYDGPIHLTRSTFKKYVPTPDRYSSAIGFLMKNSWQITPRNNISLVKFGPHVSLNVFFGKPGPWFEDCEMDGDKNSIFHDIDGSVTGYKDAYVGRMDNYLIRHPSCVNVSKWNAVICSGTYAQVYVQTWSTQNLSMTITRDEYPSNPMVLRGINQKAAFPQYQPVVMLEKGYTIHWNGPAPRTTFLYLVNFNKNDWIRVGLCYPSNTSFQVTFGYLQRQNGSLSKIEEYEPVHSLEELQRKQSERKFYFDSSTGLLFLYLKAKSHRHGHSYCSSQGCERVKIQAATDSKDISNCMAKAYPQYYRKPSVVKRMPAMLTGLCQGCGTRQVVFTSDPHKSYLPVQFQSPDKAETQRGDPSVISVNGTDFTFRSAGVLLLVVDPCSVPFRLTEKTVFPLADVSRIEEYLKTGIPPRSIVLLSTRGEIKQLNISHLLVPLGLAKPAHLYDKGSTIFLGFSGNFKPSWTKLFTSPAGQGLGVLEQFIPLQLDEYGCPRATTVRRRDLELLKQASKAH
UniProt O75956, sequence (O75956 whole entry, looked up): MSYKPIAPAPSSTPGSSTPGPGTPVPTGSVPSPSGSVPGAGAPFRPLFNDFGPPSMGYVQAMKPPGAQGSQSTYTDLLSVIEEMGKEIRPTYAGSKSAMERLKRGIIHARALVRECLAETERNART
UniProt Q9P0B6, sequence (Q9P0B6 whole entry, looked up): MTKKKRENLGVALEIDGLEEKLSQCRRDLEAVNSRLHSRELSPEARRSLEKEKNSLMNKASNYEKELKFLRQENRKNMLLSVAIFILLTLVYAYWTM
UniProt P30281, sequence (P30281 whole entry, looked up): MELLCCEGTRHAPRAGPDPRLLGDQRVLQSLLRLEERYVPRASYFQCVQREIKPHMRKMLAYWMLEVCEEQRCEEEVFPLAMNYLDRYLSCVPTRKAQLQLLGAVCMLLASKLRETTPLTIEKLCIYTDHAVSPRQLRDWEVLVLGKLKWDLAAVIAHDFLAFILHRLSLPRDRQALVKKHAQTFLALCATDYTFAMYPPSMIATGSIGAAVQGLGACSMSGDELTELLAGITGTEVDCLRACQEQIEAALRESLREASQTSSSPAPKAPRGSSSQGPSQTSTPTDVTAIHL
UniProt P33552, sequence (P33552 whole entry, looked up): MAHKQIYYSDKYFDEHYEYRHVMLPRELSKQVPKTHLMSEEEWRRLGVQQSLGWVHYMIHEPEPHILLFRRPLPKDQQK
UniProt Q2TAC2, sequence (Q2TAC2 whole entry, looked up): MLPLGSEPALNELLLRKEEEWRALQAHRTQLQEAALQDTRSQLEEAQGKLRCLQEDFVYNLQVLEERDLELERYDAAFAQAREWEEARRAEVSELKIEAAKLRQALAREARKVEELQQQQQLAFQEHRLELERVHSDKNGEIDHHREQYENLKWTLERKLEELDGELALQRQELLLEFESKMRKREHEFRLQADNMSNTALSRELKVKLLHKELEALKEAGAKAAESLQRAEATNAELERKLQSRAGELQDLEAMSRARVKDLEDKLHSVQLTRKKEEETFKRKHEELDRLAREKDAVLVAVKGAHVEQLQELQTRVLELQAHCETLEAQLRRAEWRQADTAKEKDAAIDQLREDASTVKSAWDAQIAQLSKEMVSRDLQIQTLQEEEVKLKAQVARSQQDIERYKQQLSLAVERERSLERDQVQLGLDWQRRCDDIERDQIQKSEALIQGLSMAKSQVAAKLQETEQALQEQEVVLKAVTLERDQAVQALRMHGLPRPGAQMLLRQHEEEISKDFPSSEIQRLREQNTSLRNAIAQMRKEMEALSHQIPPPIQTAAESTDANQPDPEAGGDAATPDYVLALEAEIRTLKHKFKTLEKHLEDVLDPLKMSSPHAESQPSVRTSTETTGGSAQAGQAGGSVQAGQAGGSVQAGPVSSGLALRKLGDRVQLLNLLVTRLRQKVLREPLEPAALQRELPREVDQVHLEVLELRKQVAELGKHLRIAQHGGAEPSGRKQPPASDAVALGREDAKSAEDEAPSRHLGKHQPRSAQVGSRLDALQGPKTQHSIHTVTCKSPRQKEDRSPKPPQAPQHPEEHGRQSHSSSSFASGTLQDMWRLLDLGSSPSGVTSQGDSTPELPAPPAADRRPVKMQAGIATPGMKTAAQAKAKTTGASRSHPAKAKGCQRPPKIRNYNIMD
UniProt Q14677, sequence (Q14677 whole entry, looked up): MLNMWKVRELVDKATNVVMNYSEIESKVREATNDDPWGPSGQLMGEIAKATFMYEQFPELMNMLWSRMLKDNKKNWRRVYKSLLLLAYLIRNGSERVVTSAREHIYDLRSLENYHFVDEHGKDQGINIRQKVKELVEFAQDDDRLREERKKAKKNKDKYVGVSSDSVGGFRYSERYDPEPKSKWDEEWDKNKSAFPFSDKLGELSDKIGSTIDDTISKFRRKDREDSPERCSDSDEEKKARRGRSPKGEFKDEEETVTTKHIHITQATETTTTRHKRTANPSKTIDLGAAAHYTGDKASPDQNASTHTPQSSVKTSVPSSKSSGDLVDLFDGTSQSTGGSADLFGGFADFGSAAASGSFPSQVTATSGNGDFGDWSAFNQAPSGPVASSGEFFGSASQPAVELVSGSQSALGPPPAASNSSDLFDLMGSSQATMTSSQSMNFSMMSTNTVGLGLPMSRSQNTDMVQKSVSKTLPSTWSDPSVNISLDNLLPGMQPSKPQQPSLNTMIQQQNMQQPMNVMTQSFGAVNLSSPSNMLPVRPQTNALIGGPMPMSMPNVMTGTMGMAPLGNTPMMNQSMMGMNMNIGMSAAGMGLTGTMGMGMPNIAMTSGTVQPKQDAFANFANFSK
UniProt A8MTT3, sequence (A8MTT3 whole entry, looked up): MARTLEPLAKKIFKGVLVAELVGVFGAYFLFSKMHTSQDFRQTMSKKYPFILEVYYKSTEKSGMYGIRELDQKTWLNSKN
UniProt Q9BSQ5, sequence (Q9BSQ5 whole entry, looked up): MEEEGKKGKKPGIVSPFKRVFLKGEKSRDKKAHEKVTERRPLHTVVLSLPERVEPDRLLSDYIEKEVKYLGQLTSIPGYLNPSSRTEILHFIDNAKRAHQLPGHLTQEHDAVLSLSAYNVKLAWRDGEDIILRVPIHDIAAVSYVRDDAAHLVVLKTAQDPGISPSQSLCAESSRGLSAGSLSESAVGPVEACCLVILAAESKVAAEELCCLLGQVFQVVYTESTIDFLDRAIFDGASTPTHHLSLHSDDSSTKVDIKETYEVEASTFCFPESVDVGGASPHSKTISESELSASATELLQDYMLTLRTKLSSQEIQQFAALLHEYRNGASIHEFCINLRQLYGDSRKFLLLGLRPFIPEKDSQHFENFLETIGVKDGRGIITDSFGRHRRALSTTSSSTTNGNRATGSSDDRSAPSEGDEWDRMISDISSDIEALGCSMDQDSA
UniProt Q96F85, sequence (Q96F85 whole entry, looked up): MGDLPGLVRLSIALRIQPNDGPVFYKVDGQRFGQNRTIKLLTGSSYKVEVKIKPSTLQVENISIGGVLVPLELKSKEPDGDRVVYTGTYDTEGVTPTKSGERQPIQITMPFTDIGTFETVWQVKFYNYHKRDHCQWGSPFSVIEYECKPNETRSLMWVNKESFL

| Target | log2 fold change |
| --- | --- |
| CCDC82 (UniProt Q8N4S0) | 0.023 (inactive) |
| CKS2 (UniProt P33552) | -0.092 (inactive) |
| CDK2AP2 (UniProt O75956) | 0.009 (inactive) |
| CASP7 isoform 3 (UniProt P55210) | -0.058 (inactive) |
| CNOT4 isoform 9 (UniProt O95628) | -0.038 (inactive) |
| CLASP2 (UniProt O75122) | 0.143 (inactive) |
| CCDC167 (UniProt Q9P0B6) | -0.014 (inactive) |
| CCM2 isoform 2 (UniProt Q9BSQ5) | -0.073 (inactive) |
| CRLS1 (UniProt Q9UJA2) | 0.012 (inactive) |
| CFAP47 (UniProt Q6ZTR5) | -0.042 (inactive) |
| CFAP58 (UniProt Q5T655) | -0.357 (inactive) |
| CLN3 (UniProt Q13286) | 0.042 (inactive) |
| CEMIP2 (UniProt Q9UHN6) | 0.124 (inactive) |
| CS (UniProt F8VU34) | -0.298 (inactive) |
| CCDC57 (UniProt Q2TAC2) | 0.008 (inactive) |
| CLCN5 isoform 2 (UniProt P51795) | 0.045 (inactive) |
| C6orf120 (UniProt Q7Z4R8) | 0.031 (inactive) |
| CEBPZOS (UniProt A8MTT3) | -0.011 (inactive) |
| COMMD1 (UniProt Q8N668) | 0.039 (inactive) |
| CCND3 (UniProt P30281) | 0 (inactive) |
| CLINT1 (UniProt Q14677) | -0.146 (inactive) |

compound: O=C(O)c1ccc2c(c1)nc(Nc1cccc(Cl)c1)c1ccncc12 [silmitasertib]; test: as above
In short: as §1

| Target | log2 fold change |
| --- | --- |
| CCDC82 (UniProt Q8N4S0) | 0.047 (inactive) |
| CKS2 (UniProt P33552) | 0.065 (inactive) |
| CDK2AP2 (UniProt O75956) | -0.094 (inactive) |
| CSNK1A1 isoform 3 (UniProt P48729) | 0 (inactive) |
| CREB3L2 (UniProt Q70SY1) | 0.023 (inactive) |
| CNOT4 isoform 9 (UniProt O95628) | 0.024 (inactive) |
| CNRIP1 (UniProt Q96F85) | -0.13 (inactive) |
| CLASP2 (UniProt O75122) | 0.083 (inactive) |
| CCDC167 (UniProt Q9P0B6) | 0.135 (inactive) |
| CCM2 isoform 2 (UniProt Q9BSQ5) | 0.048 (inactive) |
| CRLS1 (UniProt Q9UJA2) | 0.017 (inactive) |
| CD68 (UniProt P34810) | 0.07 (inactive) |
| CFAP58 (UniProt Q5T655) | -0.008 (inactive) |
| CLN3 (UniProt Q13286) | 0.025 (inactive) |
| CEMIP2 (UniProt Q9UHN6) | 0.057 (inactive) |
| CCDC57 (UniProt Q2TAC2) | -0.038 (inactive) |
| CRTC3 (UniProt Q6UUV7) | 0.098 (inactive) |
| CCNL1 (UniProt Q9UK58) | -0.173 (inactive) |
| CEBPZOS (UniProt A8MTT3) | 0.018 (inactive) |
| COMMD1 (UniProt Q8N668) | -0.021 (inactive) |
| CCND3 (UniProt P30281) | 0.28 (inactive) |
| CLINT1 (UniProt Q14677) | 0.021 (inactive) |

compound: O=C1NC(=O)C(c2cnc3ccccn23)=C1c1cn2c3c(cc(F)cc13)CN(C(=O)N1CCCCC1)CC2; test: as above
In short: as §1

| Target | log2 fold change |
| --- | --- |
| CCDC82 (UniProt Q8N4S0) | -0.169 (inactive) |
| CDK2AP2 (UniProt O75956) | -0.062 (inactive) |
| CASP7 isoform 3 (UniProt P55210) | -0.048 (inactive) |
| CCDC187, A0A1W2PQX5 | -0.048 (inactive) |
| CREB3L2 (UniProt Q70SY1) | -0.076 (inactive) |
| CNRIP1 (UniProt Q96F85) | 0.738 (active) |
| CRTC1 isoform 2 (UniProt Q6UUV9) | -0.371 (inactive) |
| CCDC167 (UniProt Q9P0B6) | 0.038 (inactive) |
| CCM2 isoform 2 (UniProt Q9BSQ5) | -0.136 (inactive) |
| CA1 (UniProt E5RIF9) | -0.026 (inactive) |
| CFAP47 (UniProt Q6ZTR5) | -0.025 (inactive) |
| CLN3 (UniProt Q13286) | 0.072 (inactive) |
| CD84 (UniProt Q9UIB8) | 0.084 (inactive) |
| CEMIP2 (UniProt Q9UHN6) | 0.034 (inactive) |
| CCDC57 (UniProt Q2TAC2) | -0.002 (inactive) |
| C5orf30 (UniProt Q96GV9) | -0.051 (inactive) |
| CRTC3 (UniProt Q6UUV7) | 0.025 (inactive) |
| COMMD3-BMI1 (UniProt R4GMX3) | -0.012 (inactive) |
| COMMD1 (UniProt Q8N668) | -0.018 (inactive) |
| CCND3 (UniProt P30281) | 0.069 (inactive) |
| CLINT1 (UniProt Q14677) | 0.058 (inactive) |

compound: c1cc(OCCN2CCCCC2)cc(-c2n[nH]c3ccc(-c4nnc[nH]4)cc23)c1; test: as above
In short: as §1

| Target | log2 fold change |
| --- | --- |
| CCDC82 (UniProt Q8N4S0) | 0.046 (inactive) |
| CKS2 (UniProt P33552) | -0.071 (inactive) |
| CDK2AP2 (UniProt O75956) | -0.1 (inactive) |
| CASP7 isoform 3 (UniProt P55210) | 0.021 (inactive) |
| CNOT4 isoform 9 (UniProt O95628) | 0.178 (inactive) |
| CLASP2 (UniProt O75122) | 0.08 (inactive) |
| CCDC167 (UniProt Q9P0B6) | 0.009 (inactive) |
| CCM2 isoform 2 (UniProt Q9BSQ5) | 0.069 (inactive) |
| CRLS1 (UniProt Q9UJA2) | -0.051 (inactive) |
| CFAP47 (UniProt Q6ZTR5) | -0.008 (inactive) |
| CFAP58 (UniProt Q5T655) | 0.392 (inactive) |
| CLN3 (UniProt Q13286) | -0.033 (inactive) |
| CEMIP2 (UniProt Q9UHN6) | -0.078 (inactive) |
| CS (UniProt F8VU34) | -0.393 (inactive) |
| CCDC57 (UniProt Q2TAC2) | -0.11 (inactive) |
| CLCN5 isoform 2 (UniProt P51795) | -0.114 (inactive) |
| C6orf120 (UniProt Q7Z4R8) | -0.141 (inactive) |
| CEBPZOS (UniProt A8MTT3) | -0.056 (inactive) |
| COMMD1 (UniProt Q8N668) | -0.065 (inactive) |
| CCND3 (UniProt P30281) | 0.183 (inactive) |
| CLINT1 (UniProt Q14677) | 0.062 (inactive) |
